Compound activity from PubChem BioAssay.
BCR signal inh: inhibitors of chronic active B-cell receptor signaling | ABC-DLBCL IkBa-CBG/CBR reporter, luminescence ratio, 4 h | Potency, µM (top dose mostly 46.1 µM), for the others: at the top dose activity change, negative = inhibition, usual class: inhibitors | 0.05% of 340,000 active | AID 493014; active = well fitted inhibition curve with a large enough effect in the signal ratio, with a control signal flat, not every such curve was filed as active; inconclusive = small, poorly fitted or top-dose-only effect, or effect the other way, or a change in a side signal; the % refers to the signal ratio;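 note: potency is the fitted concentration of half-maximal effect; plate controls were basal doxycycline-induced cells for no effect and cells given 10 µM MG132 for full effect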
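Doxycycline induced both beetle luciferases in TMD8 lymphoma cells; IKK-driven degradation limits the IkappaBalpha-fused green signal, while red luminescence normalises for cell number and nonspecific effects. Compounds tested up to 46 uM, 4 hrs.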
BRCA1 expr up: BRCA1 expression activation | 1.1% of 380,000 active | MCF7-BRCA1-FFLuc reporter, luminescence, 48 h; response scale: scaled: vehicle 0%, 10 µM genistein 100% | Potency, µM (series often up to 46.1 µM), inactives show at the highest dose activation, most hits filed as activators; note: potency is the fitted concentration of half-maximal effect; nearly all actives have a fitted effect of over 80% in size
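Quantitative HTS in MCF7 cells stably reporting BRCA1 expression via firefly luciferase. Compound treatment lasts 48 h at 37 °C in phenol-red free MEM. Activation is expressed relative to genistein at 10 microM and DMSO.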
Nrf2 activator: Nrf2 pathway activation. AREc32 ARE-luciferase reporter (MCF7-derived line), luminescence, 24 h. Potency, µM (doses to about 46.1 µM), for the others: at the highest dose activation, usual class: activators. 0.31% of 410,000 active; note: potency is the fitted concentration of half-maximal effect; % of control where 0% means no effect; nearly all actives have a fitted effect of over 65% in size
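ARE-driven firefly luciferase activity in AREc32 cells measured after a 24 hr compound exposure at 37 deg C, using Steady-Glo reagent and a 30 min room-temperature hold.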
N370S GC mod: N370S glucocerebrosidase modulation, Gaucher chaperone candidate | N370S GC spleen homogenate, 4MU-glucoside fluorescence | AID 2101 | 0.092% of 330,000 active | Potency, µM (titrated, usually from 59.4 µM), without a hit: top-dose activity change, negative = inhibition, usual class: inhibitors | P04062;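 note: potency is the fitted concentration of half-maximal effect; 0% = full enzyme activity and -100% = no enzyme basal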
Integrin act MD: activates integrin-mediated alleviation for muscular dystrophy | alpha7betagal myoblasts, beta-gal FDG fluorescence, 48 h | Potency, µM (doses to about 38.3 µM), inactives show at the highest dose activation, hits mostly activators | 0.064% of 350,000 active;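 note: potency is the fitted concentration of half-maximal effect; 100% = response of the positive control SU9516; nearly all actives have a fitted effect of over 60% in size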
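Alpha7betagal+/- myoblasts (passage 13) were plated 16-24 hr, then exposed to compounds (1:260 dilution of DMSO stock) for 48 hours at 37C. After MPER lysis, β-galactosidase reporter activity was read as FDG fluorescence (ex 480/em 540) after 30 minutes.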
IL-2 act: activates IL-2 in a cell-based reporter assay. IL-2 activation reporter assay, cell-based qHTS; stimulated with anti-CD3/CD4/CD28 beads; in transgenic mouse T cells. activation, % (series mostly up to about 46 µM). 0.065% of 360,000 active; in the data active = activation above about 50%; inconclusive = mostly about 30% to 49%; note: 0% is about no effect
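Readout is EGFP and DsRed signal by fluorescent plate cytometry after 18 h at 37 degrees C. Transgenic mouse T cells (750/well) received compound for 60 min before bead stimulation (anti-CD3, anti-CD4, anti-CD28); memory T cells served as non-tolerant control.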
The depositor's hits bear a star; ? = inconclusive; nt = no result shown; [ ] = dose if it differs, or a comment. Rows were chosen to be rich in hits. Some 1.4% of all compounds tested hit in one or more screens of this group. Unless noted, calls come from the whole dose curve; as a rule, active = well fitted curve in the direction sought with a large enough effect; inconclusive = small, poorly fitted or top-dose-only effect, or another doubt; inactive = no such curve, though single readings can be large; an effect the other way counts as inactive or inconclusive.

SMILES | BCR signal inh | BRCA1 expr up | Nrf2 activator | N370S GC mod | Integrin act MD | IL-2 act
COc1cccc(-n2c(CCn3nc(C)c([N+](=O)[O-])c3C)n[nH]c2=S)c1 | 0.0% | 1.2% | 1.5% | -17.8% | 0.3% | 0.3
CC1=CCC(COC(=O)Nc2ccccc2)CC1 (centres undefined) | ? | 3.55µM* | 4.1% | 9.6% | -11.6% | 0.0
COc1ccc(C2=Nn3c(nnc3-c3cc(OC)cc(OC)c3)SC2)cc1 | nt | nt | nt | 1.6% | nt | nt
COc1cc(C2NC(=O)NC(C)=C2C(=O)OCC2CCCO2)cc(OC)c1OC (centres undefined) | -0.2% | -2.6% | -3.2% | 2.1% | 10.5% | -2.0
O=C(NCc1ccccn1)Nc1ccc(Br)cc1 | 4.2% | 32.1% | -0.8% | -6.0% | 19.8% | 2.6
CCN(CC)Cc1c(O)ccc2cc(-c3nc4ccccc4n3C)c(=O)oc12 | 0.0% | 11.2µM* | 0.8% | ? | -10.7% | -4.7
O=C(NC1CCC1)C1CCC(=O)N(Cc2cccc(F)c2)C1 (centres undefined) | 0.1% | -0.4% | 0.3% | -12.5% | -10.7% | -1.3
CCc1cc(=O)oc2cc(OCc3ccc(C(=O)O)o3)ccc12 | ? | 6.31µM* | -0.7% | -0.4% | 4.5% | -3.5
COc1ccc(C(=O)/C=C/Nc2cc(C)on2)cc1 | ? | 3.16µM* | -0.5% | 4.8% | 14.2% | -0.2
O=C(c1ccc(CSc2ccc(Cl)cc2)cc1)N1CCCC1 | 0.1% | 10µM* | 10.7% | ? | ? | 0.1
Cc1c2ccccc2nc2c(F)c(NCCO)c(F)c(F)c12 | 7.3% | 50.5% | 16.9% | 9.5% | -28.7% | -1.0
Nc1ccc2nc(-c3ccccc3)[nH]c2c1 | ? | 96.8% | 17.8% | -20.4% | -5.0% | -2.3
CCOc1ccc(NC(=O)CN2C(=O)NC(CCSC)C2=O)cc1 (centres undefined) | -6.1% | 13.3% | 4.5% | 2.6% | 10µM* | 1.3
COc1ccc(NC(=O)c2ccccc2)c([N+](=O)[O-])c1 | -18.0% | 7.94µM* | 6.1% | -1.2% | ? | 1.0
Cc1cccc2[nH]c(-c3ccc(NC(=O)c4ccco4)cc3)nc12 | ? | 1.78µM* | 2.1% | 4.9%[2.35 µM] | -15.6% | -0.8
Cc1ccccc1N(C(=O)CS(=O)CC(=O)Nc1ccc(F)cc1)C(C)C(=O)NC(C)(C)C (centres undefined) | -2.6% | -5.7% | -0.4% | -6.6% | -15.3% | 1.5
CN1C(=O)C2CCCCN2c2ccc(C(=O)NCc3ccccc3Br)cc21 (centres undefined) | nt | nt | 0.5% | nt | nt | nt
O=C(CC(Sc1ccccc1)c1cccs1)c1ccco1 (centres undefined) | ? | 25.3% | 17.8µM* | -5.2% | -15.7% | -1.0
CN(C)c1cc(N2CCOCC2)nc(C#N)n1 | nt | 0.0% | nt | nt | nt | nt
O=C(Cc1ccc(Br)cc1)NO | nt | 0.0% | nt | nt | nt | nt
O=[N+]([O-])c1ccc(/C=C/c2ccnc3ccccc23)c([N+](=O)[O-])c1 | nt | -25.2% | nt | nt | nt | nt
Cc1ccc(Cl)c2c(N=Nc3ccccc3)c(O)[nH]c12 | -1.5% | 43.6% | 17.0% | -6.5% | -39.3% | 169.5*
Oc1ccccc1-c1nc(NCc2ccco2)c2ccccc2n1 | ? | -18.9% | ? | 21.8% | -11.6% | 13.2
COc1ccc(-c2cc(COc3ccccc3)on2)cc1 | ? | ? | 0.2%[9.22 µM] | 19.7% | 10µM* | -1.7
COc1ccc(-c2nnc(NC(=O)c3ccco3)s2)cc1 | -0.1% | ? | 0.4% | -5.8% | 12.9% | 0.2
SMILES | BCR signal inh | BRCA1 expr up | Nrf2 activator | N370S GC mod | Integrin act MD | IL-2 act
CN1CCN(c2ccnc(N(C)CCCCCCN)n2)CC1 | nt | -5.1% | nt | nt | nt | nt
COc1ccc(C)cc1NC(=O)c1cc2ccccn2n1 | nt | nt | 18.1% | nt | nt | nt
CCCCN(C)c1c(C)nc2ccc(C(=O)NCCCn3ccnc3)cn12 | nt | 1.7% | -0.5% | nt | nt | -0.2
O=C(NCCc1ccc(F)cc1)c1cccs1 | -12.5% | 11.2µM* | 0.7% | 2.6% | 1.0% | -0.4
Cc1cc(C(=O)COC(=O)c2ccc(NC(=O)CC#N)cc2)c(C)n1CC(F)(F)F | nt | ? | 2.6% | nt | -8.8% | -2.0
Nc1ccc(C(=O)OCc2nc3c(ccc4ccccc43)[nH]2)cc1 | ? | 7.08µM* | 3.1% | 9.9% | 21.6% | -1.5
NC(=O)c1ccnc2c(O)cccc12 | ? | 4.7% | 0.2% | nt | nt | -0.2
O=[N+]([O-])c1nn(-c2ccc3c(c2)OCCO3)n(O)c1=NCCC1=CCCCC1 | ? | 4.47µM* | 4.3% | 4.5% | -17.3% | 0.7
CC(=O)OCc1cnc(C)c2oc(=O)c(C(=O)Nc3cccc(F)c3)cc12 | nt | 3.3% | -1.0% | nt | nt | nt
Cc1ccc(Nc2nc(COC(=O)C3CC3)cs2)cc1 | 1.7% | 10µM* | 3.7% | 5.0% | -3.7% | 0.5
CCCN1CNc2c(c(=O)[nH]c(=S)n2CCc2ccc(OC)cc2)C1 | nt | 0.0% | nt | nt | nt | nt
O=C(Nc1nc(-c2ccc(Cl)s2)cs1)c1ccccc1 | ? | 46.7% | 9.8% | nt | 23.4% | -1.8
Cc1ccccc1Nc1nc(N)nc(COC(=O)c2ccccc2)n1 | ? | 14.1µM* | 5.1% | 3.8% | -4.4% | -2.1
Cc1ccc(S(=O)(=O)N2CCOCC2)cc1C(=O)Nc1ccc(S(=O)(=O)Nc2nccs2)cc1 | -1.4% | 2.1% | -2.5% | -5.6% | 19.5% | -0.7
COc1cc(OC)c(C(=O)C=Cc2ccc(OC)c(OC)c2)c(OC)c1 | nt | -91.6% | 11.2µM* | nt | -30.2% | -0.4
O=C(CNc1ccc(Br)cc1)Nc1ccc(S(=O)(=O)N2CCCCC2)cc1 | nt | -28.2% | -0.1% | nt | 17.2% | -0.9
CCn1c(/C=C/c2ccccc2F)nc2ccccc2c1=O | -10.6% | -55.4% | 2.82µM* | -4.8% | -61.4% | -0.7
Cn1cnc(S(=O)(=O)N2CCC(C(=O)NCc3ccc(F)cc3)CC2)c1 | nt | nt | 0.6% | nt | nt | nt
NC(N)=NCCC[C@@H](N)C(=O)NCC(=O)N[C@@H](CC(=O)O)C(=O)N[C@@H](Cc1c[nH]c2ccccc12)C(=O)O | nt | nt | nt | -5.8% | nt | nt
COC(=O)c1sccc1NC(=O)c1cccc(Cl)c1 | nt | -70.3% | 8.91µM* | nt | -12.4% | -0.1
Cn1c(-c2cccs2)nc2ccccc21 | 6.4% | 7.94µM* | 4.0% | 6.6% | 0.0% | 3.9
C/C(=N\NC(=O)c1cc(C)oc1C)c1ccc2ccccc2c1 | ? | 23.1% | 3.0% | -10.9% | 8.91µM* | -2.7
CC(C(=O)O)c1ccc(C(=O)c2ccccc2)s1 (centres undefined) | -13.7% | 14.1µM* | 0.5% | -1.3% | nt | -0.2
COC(=O)c1c(NC(=O)c2cc3ccccc3c(=O)o2)sc2c1CCCC2 | nt | -4.5% | 12.6µM* | nt | nt | nt
Cc1ccc(N2CN=C(c3ccccc3)NC2=S)cc1 | ? | 11.2µM* | 0.6% | -23.6% | 19.7% | 0.6
COc1cc(OC)c(/C=C/c2ccc3ccccc3[n+]2[O-])c(OC)c1 | nt | 0.0% | nt | nt | nt | nt
COc1cc(S(=O)(=O)Nc2ccc(C)cc2)ccc1N=Cc1c(C)c(C#N)c(=O)n(C)c1O | 3.4% | 17.7% | -0.2% | -1.7% | -6.1% | 447.9*
Fc1ccc(OCc2cc(-c3ccccc3)no2)cc1 | ? | ? | 4.4% | -6.8% | -9.5% | 2.3
